Common to all, as to experiment: NCI-60 one-dose screen, 48 h (100 = growth as untreated, 0 = no growth, -100 = all killed)
Conditions in all cases: 10 µM unless noted

For experiment [1], the system named is SR leukemia.
In experiment [2] the test system is RPMI-8226 leukemia.
Experiment [3] relates to OVCAR-8 ovarian.
Experiment [4] concerns OVCAR-5 ovarian.
In experiment [5] the test system is OVCAR-4 ovarian.
Experiment [6] relates to SK-OV-3 ovarian.
The test system of experiment [7] is IGROV1 ovarian.
For experiment [8], the system named is OVCAR-3 ovarian.
Experiment [9] deals with HS 578T breast.
Experiment [10] relates to NCI/ADR-RES ovarian.

Compounds without any hit were thinned out: in the full panel of roughly 83,000, 20% have a hit.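 Single-concentration screen, 48 h exposure, 96-well plates. Endpoint: percent growth. Below 10 = active.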 Values without a mark were called inactive. The source made the active and inactive calls.

For `O=S(=O)(NCCNc1nccc(-c2c(-c3ccc(F)c(O)c3)nc3sccn23)n1)c1ccc(O)cc1`, the growth in experiment [1] is 38.4%; in [2] it was 17.9%; in experiment [3], 32.8%; in [4] it was 104%; in experiment [5] it was 34.1%; in [6], 53.7%. Besides, the growth in experiment [7] is 36.1%; in experiment [8], 57.4%; in experiment [9], 64.1%; in experiment [10], 39.6%.
In the case of `N#Cc1ccc(O)c(C2=NCC(c3ccccc3)O2)c1` (stereo not given), the growth in experiment [1] is 38%; in [2], 33.3%; in [3], 19.6%; in experiment [4], 84%; in experiment [5] it was 9.62% (active); in [6], 45.3%. The growth in [7] was 33.1%; in experiment [8] it was 7.61% (active); in experiment [9], 77.2%; in experiment [10], 1.45% (active).
As for `CCCCCCCCCc1ccc(OCCOCCOCCOCCOCCOCCOCCOCCOCCO)cc1`, the growth was -2.84% (active) in experiment [1]; -12.1% (active) in experiment [2]; 9.01% (active) in experiment [3]; 48.3% in experiment [4]; 22.4% in [5]; 110% in [6]. Also, the growth in experiment [7] was 24.4%; in experiment [8], 2.54% (active); in experiment [9], 8.85% (active); in experiment [10], 1.74% (active).
Consider `Cc1cc(C)c2c(c1)N(C)c1ncnc(-n3cnc4cc(C)ccc43)c1CC2C` (stereo not given), for which the growth in experiment [1] was 4.51% (active); in experiment [2], 9.87% (active); in experiment [3], 17.1%; in experiment [4] it was 76.6%; in experiment [5] it was 61.5%; in experiment [6], 3.2% (active). For the same compound, the growth in experiment [7] is 44.7%; in experiment [8] it was 8.19% (active); in experiment [9], 25.1%; in experiment [10], 14.6%.
For `O=C(CSc1nc2ccc([N+](=O)[O-])cc2[nH]1)Nc1ccc([N+](=O)[O-])cc1`, the growth in [1] is 10.7%; in experiment [2], -17.5% (active); in experiment [3], 14.4%; in [4], 63.3%; in experiment [5] it was 1.39% (active); in experiment [6], 27%. For the same compound, the growth in experiment [7] was 37.7%; in experiment [8] it was 18.5%; in experiment [9], 31.7%; in [10], 36.3%.
With `CC(C)c1ccc(C(=O)Nc2sc3c(c2C(N)=O)CCC(=O)C3)cc1`, the growth was 0.332% (active) in [1]; -37.1% (active) in [2]; 11% in [3]; 8.42% (active) in experiment [4]; -85.4% (active) in experiment [5]; 25.8% in experiment [6]. The growth in [7] was 9.75% (active); in experiment [8] it was -35.7% (active); in [9] it was -4.09% (active); in [10] it was 1.35% (active).
In the case of `N=C(N)c1ccc(-c2ccc(-c3ccc(Cl)cc3Cl)s2)cc1`, the growth in [1] was 4.31% (active); in experiment [2] it was -24.4% (active); in [3], -21.3% (active); in experiment [4], 38.6%; in [5] it was -16.2% (active); in experiment [6] it was 88%. Besides, the growth is -37.5% (active) in experiment [7], -16.4% (active) in [8], 71.6% in [9] and 77.5% in [10].
Consider `O=C1c2c(c3c4ccccc4[nH]c3c3ccc4ccccc4c23)C(=O)N1CCN1CCOCC1`, for which the growth in experiment [1] is 13.1%; in experiment [2], 7.91% (active); in [3], 31.5%; in experiment [4], 71.7%; in experiment [5], 57.7%; in experiment [6], 81.2%. Further, the growth in [7] was 30%; in experiment [8], 44.1%; in experiment [9], 62.5%; in [10], 21.1%.
`COc1cc2ncnc(Nc3ccc(F)c(Cl)c3)c2cc1OCC(=O)N1CCN(c2ccccc2)CC1`: the growth in [1] was 84.4%; in experiment [2], 83.6%; in [3] it was 93.5%; in experiment [4], 75%; in experiment [5], 85.7%; in experiment [6], 96%. For the same compound, the growth in experiment [7] was 48.9%; in experiment [8] it was 87.8%; in experiment [9], 93.9%; in experiment [10], 80.5%.
Turning to `Fc1cccc(Oc2ccc(Nc3ncnc4ccc(OCCCN5CCOCC5)cc34)cc2Cl)c1`, the growth was 20.9% in [1]; 38.5% in experiment [2]; 62% in experiment [3]; 78.1% in experiment [4]; 53.5% in [5]; 7.14% (active) in experiment [6]. Moreover, the growth in [7] was 12.1%; in experiment [8], 45.4%; in [9], 74.5%; in [10], 55.1%.
In the case of `N#CSCC1CC(O)(c2ccccc2)CC(c2ccc(F)cc2)O1` (stereo not given), the growth was -29.6% (active) in [1]; -22.4% (active) in experiment [2]; 10.3% in experiment [3]; 85.6% in experiment [4]; 26.1% in experiment [5]; 52.7% in [6]. The growth in experiment [7] is 51.1%; in experiment [8], -79.3% (active); in [9], -22.7% (active); in experiment [10], -3.67% (active).
Regarding `CCOC(=O)c1c(C(=O)c2cn(C)c3ccc(Br)cc23)c(-c2cn(C)c3ccc(Br)cc23)n(NC(=O)OC(C)(C)C)c1C`, the growth is 89.1% [100 µM] in [1]; 69.2% [100 µM] in experiment [2]; 71.8% [100 µM] in [3]; 92.3% [100 µM] in experiment [4]; 105% [100 µM] in experiment [5]; 54.8% [100 µM] in experiment [6]. Also, the growth in experiment [7] was 70.7% [100 µM]; in experiment [8], 88.5% [100 µM]; in experiment [9], 46.8% [100 µM]; in [10] it was 85.4% [100 µM].
As for `CSc1nnc(-c2cc3c([nH]c4ccccc43)c(-c3cccc(O)c3)n2)n1-c1ccccc1`, the growth in experiment [1] is 21.7%; in experiment [2], 16.2%; in experiment [3] it was 47.1%; in experiment [4] it was 58.7%; in experiment [5], 43.7%; in experiment [6], 47.4%. For the same compound, the growth was 49.9% in experiment [7], -0.418% (active) in experiment [8], 25.1% in [9] and 56.6% in experiment [10].
For `CCN(CC)CCn1c2ccc(OC)cc2c2sc3cc(OC)ccc3c(=O)c21`, the growth was 1.43% (active) in experiment [1]; 11.8% in experiment [2]; 30% in [3]; 37.1% in [4]; 37.7% in experiment [5]; 56.5% in experiment [6]. In addition, the growth is 14.5% in [7], 31.5% in experiment [8], 46.1% in [9] and 23% in [10].
Consider `CC(=O)Oc1ccc(C)cc1C`, for which the growth in [1] was 102%; in [2] it was 102%; in experiment [3], 110%; in [4], 102%; in experiment [5], 105%; in [6], 106%. In addition, the growth in experiment [7] is 114%; in experiment [8], 111%; in experiment [9] it was 109%; in [10] it was 108%.
On to `Clc1ccc(/C=N\N=C\c2ccc(Cl)c(Cl)c2)cc1Cl`, for which the growth in experiment [1] is 103%; in experiment [2], 102%; in experiment [3] it was 85.7%; in experiment [4], 66.9%; in experiment [5], 97.9%; in [6] it was 87.4%. The growth in experiment [7] was 79.5%; in experiment [8], 119%; in [9] it was 106%; in experiment [10] it was 77.3%.
Take `CCCOC(=O)Nc1nc2ccc(SCC(C)C)cc2s1`: the growth in [1] is 14.3%; in [2], 28.4%; in [3] it was 60.5%; in experiment [4], 60.1%; in [5], 61.2%; in experiment [6], 48.5%. Moreover, the growth was 55.4% in experiment [7], 15.6% in experiment [8], 65.3% in [9] and 16.1% in [10].
On to `COC(=O)c1c(C)nc(C)c2c1C(=O)C(Br)=C(NCc1ccccc1)C2=O`, for which the growth in experiment [1] is 27%; in experiment [2] it was 41.1%; in experiment [3], 4.6% (active); in experiment [4] it was 61.5%; in experiment [5], -57.3% (active); in experiment [6] it was 109%. Besides, the growth was 18% in experiment [7], -12.7% (active) in [8], 76% in experiment [9] and 3.37% (active) in [10].
Take `CCC(C(=O)[C@@H](C)[C@@H](O)[C@H](C)[C@@H]1O[C@@H]([C@@H](CC)C(=O)ONC(=O)c2ccccc2)CC[C@@H]1C)[C@H]1O[C@]2(C=CC(=O)[C@]3(CC[C@@](C)([C@H]4CC[C@](O)(CC)[C@H](C)O4)O3)O2)[C@H](C)C[C@@H]1C` (stereo not given in full): the growth is -22.5% (active) in [1]; 7.88% (active) in experiment [2]; 12.2% in [3]; -4.48% (active) in [4]; 35.6% in experiment [5]; 95.2% in [6]. For the same compound, the growth is -76.2% (active) in experiment [7], -71.1% (active) in experiment [8], -2.36% (active) in [9] and 12.1% in [10].
As for `COc1ccc(NC(=O)c2sc3nc(C)c(C(=O)/C=C/c4ccccc4)cc3c2N)cc1`, the growth in experiment [1] was 14.7%; in [2], -24.4% (active); in experiment [3] it was 8.59% (active); in experiment [4], 63.5%; in experiment [5], 52.3%; in [6] it was 103%. Further, the growth in experiment [7] is 17%; in experiment [8] it was 0.065% (active); in [9], 34%; in experiment [10], 15.5%.
`O=C(/C=C/c1cn(-c2ccccc2)nc1-c1ccc(Cl)cc1)c1ccc(F)cc1`: the growth in experiment [1] was 40.8%; in experiment [2] it was 67.5%; in experiment [3] it was 80.6%; in experiment [4] it was 99.3%; in experiment [5], 71.9%; in experiment [6] it was 82.6%. The growth in experiment [7] is 81.1%; in experiment [8], 78.8%; in experiment [9] it was 95.7%; in experiment [10], 69.8%.
Regarding `Clc1cc(Cl)c(Cl)c(-c2nnc(SCc3ccncc3Br)o2)c1`, the growth was -26.8% (active) in [1]; 72.9% in experiment [2]; 120% in [3]; 80.1% in experiment [4]; 90.6% in [5]; 101% in [6]. Also, the growth in experiment [7] is 72.9%; in experiment [8] it was 89%; in experiment [9], 90.4%; in experiment [10], 89.6%.
As to `Nc1c(C(=O)Nc2ccccc2C(F)(F)F)sc2nc3c(cc12)CCC3`, the growth was 86.6% in experiment [1]; 110% in experiment [2]; 100% in experiment [3]; 103% in experiment [4]; 101% in experiment [5]; 87.7% in [6]. For the same compound, the growth in experiment [7] was 105%; in [8], 113%; in [9], 95.1%; in [10] it was 101%.
For the compound `COC(=O)[C@]1(C)CCC[C@]2(C)[C@H]3C[C@H]4C(C(C)C)=C[C@]3(CC[C@H]21)[C@@H]1C(=O)CC[C@H](OCCC#N)[C@@H]14`, the growth in [1] was 58.9%; in experiment [2], 68%; in experiment [3], 99.2%; in experiment [4], 129%; in experiment [5], 77.3%; in experiment [6] it was 109%. Besides, the growth is 67.3% in [7], 81.5% in [8], 79.9% in experiment [9] and 77.8% in experiment [10].
Regarding `O=S(=O)(c1ccccc1)n1cc2c(c1)-c1nc(Nc3ncccn3)sc1CC2`, the growth was 74.6% in [1]; 71.3% in [2]; 65% in experiment [3]; 95.8% in [4]; -27.9% (active) in experiment [5]; 66% in experiment [6]. For the same compound, the growth in [7] was 70.4%; in experiment [8], 40.3%; in experiment [9], 22.4%; in experiment [10], 53%.
`N#Cc1c(-c2ccc(Cl)cc2)nc(NN2C(=O)c3ccccc3C2=O)nc1N1CCOCC1`: the growth is 84% in experiment [1]; 105% in [2]; 102% in [3]; 102% in experiment [4]; 98.7% in experiment [5]; 106% in experiment [6]. Moreover, the growth in [7] was 109%; in experiment [8], 113%; in experiment [9], 101%; in [10] it was 107%.

Source of the values: PubChem BioAssay (NCI).
